# Measured values published in PubChem BioAssay.
# Experiment: COS7 lysate on small-molecule microarray, probe aHis, 635 nm (AID 1123);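 further: z-score combines 667nm fluorescence intensity with signal-to-noise per printed compound spot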
# Details: COS7 cell lysate, fluorescence, higher = more signal
row,SMILES,composite z-score
1,CC(C)[C@@H](CO)NC(=O)[C@H]1[C@@H](c2ccccc2)N(c2ccccc2)O[C@@H]1C,0.46
2,C=CCOC(=O)[C@@H]1[C@H]2C(=O)O[C@H](c3ccccc3)[C@H](c3ccccc3)N2[C@H](c2ccc(OCCOC(=O)[C@@H]3C[C@@H]4C(=O)N[C@@H](CCCCN(C)C)C(=O)N4[C@@H]3c3ccc(O)cc3)cc2)[C@@]12C(=O)Nc1ccc(I)cc12,1.83
3,COCCOC(=O)N1C(=O)[C@@]2(c3cc(C#CC4=CCCCC4)ccc31)[C@H](C(=O)Nc1nc3ccccc3s1)[C@H]1C(=O)O[C@H](c3ccccc3)[C@H](c3ccccc3)N1[C@@H]2c1ccccc1OCCO,1.1
4,CC(C)N1C(=O)[C@@]2(Cc3ccccc31)c1ccccc1C(=O)N(C1CCCCC1)[C@H]2c1ccc(CO)cc1,1.59
5,O=C1O[C@H](c2ccccc2)[C@H](c2ccccc2)N2[C@H]1[C@@H](C(=O)O)[C@]1(C(=O)Nc3ccc(C#CCCO)cc31)[C@H]2c1ccc(O)cc1,0.651
6,C=CC[C@@]1(C(=O)NCc2ccccc2)N=C(c2ccc(OCCCO)cc2)O[C@@H]1c1ccccc1N=[N+]=[N-],3.18
7,COc1ccc(CCN2C(=O)[C@@]3(c4ccc([N+](=O)[O-])cc4)CC(=O)N(C4CCCCC4)[C@@H]3c3ccc(CO)cc32)cc1,0.622
8,C=CCOC(=O)[C@@H]1[C@H]2C(=O)O[C@H](c3ccccc3)[C@H](c3ccccc3)N2[C@H](c2ccc(OCCOC(=O)[C@@H]3C[C@@H]4C(=O)N[C@@H](CCCC[N+](C)(C)C)C(=O)N4[C@@H]3c3cccc(OCCO)c3)cc2)[C@@]12C(=O)Nc1ccc(I)cc12,1.9
9,O=C1[C@H]2C=C(Br)[C@H](C[C@@H]2OCCCCO)[C@@]12CO2,-0.574
10,O=C(NCc1ccccc1)[C@@]1(Cc2ccccc2)N=C(c2ccc(OCCCO)cc2)O[C@H]1c1ccccc1,2.41
11,CCc1oc(CC[C@@H](CO)NC(=O)NCCn2cc(C3(O)CCCCC3)nn2)c(C(=O)OC)c1C(=O)OC,0.376
12,C=C(/C(=C/C[C@@H](OC(C)=O)c1ccc(OCCO)cc1)c1cnc2ccccc2c1)C(C)C,0.387
13,COC(=O)[C@@]1(Cc2ccc(F)cc2)[C@H]2c3cc(C(=O)N(C)C)n(Cc4ccc(S(C)(=O)=O)cc4)c3C[C@H]2CN1C(=O)c1ccccc1,3.39
14,O=C(NCc1ccc(F)cc1)[C@H]1C[C@H]2C(=O)N[C@@H](Cc3ccccc3)C(=O)N2[C@H]1c1ccc(O)cc1,1.56
15,C=CC[C@@]1(C(=O)N(C)C)N=C(c2ccc(OCCCO)cc2)O[C@@H]1c1ccccc1N=[N+]=[N-],3.01
16,C=C(COC)/C(=C/C[C@@H](OC(C)=O)c1ccc(OCCO)cc1)c1cc(C(=O)OC)ccc1OC,0.669
17,Cc1ccc(C(C)CC(O)C2C=CC3C(=O)N(C)C(=O)C3N2NC(=O)OC(C)(C)C)o1 (centres undefined),2.44
18,CC(C)C[C@@H]1NC(=O)[C@H]2C[C@@H](C(=O)NCCCCCCN(C)C)[C@@H](c3ccc(O)cc3)N2C1=O,2.03
19,CN(C)CCCCCCNC(=O)[C@@H]1C[C@@H]2C(=O)N[C@@H](CCCCN)C(=O)N2[C@@H]1c1cccc(OCCO)c1,2.35
20,[N-]=[N+]=NCc1ccccc1[C@H]1OC(c2ccc(OCCCO)cc2)=N[C@@]1(Cc1ccccc1)C(=O)NCc1ccccc1,2.88
21,CCOC(=O)C[C@H]1[C@H](OC(=O)c2cc3ccccc3oc2=O)[C@@H](NC(=O)C2CCCCC2)c2cc(OCCCO)ccc2N1C(=O)c1ccccc1,0.112
22,[N-]=[N+]=NCc1ccccc1C[C@]1(C(=O)NCC(O)CO)N=C(c2ccc(OCCCO)cc2)O[C@H]1c1ccccc1 (some centres undefined),2.57
23,CO[C@H]1O[C@H](CO)[C@@H](OC(=O)Nc2ccc(Br)cc2)[C@H](OC(=O)c2cc3ccccc3[nH]2)[C@H]1OC(=O)c1cc2ccccc2[nH]1,1.25
24,CC(CO)N1C(=O)[C@@H]2C3C(=O)OCCC/C=C\[C@H]3OC23C=CCN(c2ccc4ccccc4c2)C(=O)[C@@H]13 (some centres undefined),-0.519
